Source: PubChem (several laboratories)
CYP2C9 act – activators of human CYP2C9; recombinant CYP2C9, luciferin-H conversion, luminescence; stronger effect = higher value; factor 1 = untreated enzyme, 0 = blocked; activation factor at 5 µM; actives 1.4% (n = 96,000);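 active means activation factor of 2 or more for CYP2C9 at a 5 µM dose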;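 further: 0 = sulfaphenazole-blocked wells and 1 = vehicle-only wells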
PostGolgi yeast – growth inhibition of a yeast mutant, post-Golgi transport screen; inhibition, % at 10 µM; actives 0.9% (n = 98,000); post-Golgi transport phenotypic cell assay; AID 739;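 further: yeast cells grown in 1536-well plates; yeast grown about 18 h at 30C before absorbance read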
CYP2C19 inh – inhibitors of human CYP2C19 | CYP2C19 Supersomes, luciferin-H EGE luminescence, 30 min | inhibition, % at 5 µM | P33261 | actives 21% (n = 96,000);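 active means CYP2C19 inhibition above a set limit at 5 µM in the primary screen, cut at about 50% in these data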;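 further: plate controls were negative control wells for no effect and 2.5 mM tranylcypromine positive control for full effect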
Target sequence (P33261 whole entry, looked up): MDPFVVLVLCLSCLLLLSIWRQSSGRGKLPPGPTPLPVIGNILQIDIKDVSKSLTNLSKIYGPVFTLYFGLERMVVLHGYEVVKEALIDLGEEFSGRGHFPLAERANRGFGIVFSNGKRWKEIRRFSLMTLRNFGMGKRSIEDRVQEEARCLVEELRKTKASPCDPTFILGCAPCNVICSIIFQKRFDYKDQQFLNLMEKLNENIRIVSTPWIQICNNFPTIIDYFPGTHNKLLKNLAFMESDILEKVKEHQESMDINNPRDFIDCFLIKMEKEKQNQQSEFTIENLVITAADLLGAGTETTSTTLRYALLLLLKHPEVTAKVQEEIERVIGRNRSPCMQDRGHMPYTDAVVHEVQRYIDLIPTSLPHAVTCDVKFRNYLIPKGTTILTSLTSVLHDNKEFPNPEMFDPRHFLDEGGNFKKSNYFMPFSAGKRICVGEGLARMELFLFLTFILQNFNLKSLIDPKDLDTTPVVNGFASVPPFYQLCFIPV
PostGolgi ctrl – yeast control strain growth, post-Golgi counter-screen. actives 5% (n = 98,000). inhibition, % at 10 µM. efflux-deficient yeast background strain, growth absorbance A615, 16 h
CYP2C9 inh – human CYP2C9 inhibition; P11712; CYP2C9 Supersomes, luciferin-H conversion, luminescence; inhibition, % at 5 µM; actives 20% (n = 96,000); AID 777;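 active means blocking of liver enzyme CYP2C9 beyond about 50% at 5 µM, limit read from the data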
CYP2C19 activ – increases human CYP2C19 enzyme activity. P33261. recombinant CYP2C19, luciferin-H EGE luminescence; stronger effect = higher value; 0 = fully inhibited enzyme, 1 = untreated enzyme. activation factor at 5 µM. 96,000 tested, under 10 active;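 active means activation factor of at least 2 at 5 µM in the primary screen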;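 further: 0 = wells with 2.5 mM tranylcypromine and 1 = vehicle-only wells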
* hit, by the source's call; . = not tested or not shown. Rows were chosen to be rich in hits. Some 32% of all compounds tested hit in one or more screens of this group. Unless noted, no stated cut-off is given here; in the data, active means inhibition above about 30%; inactive means the rest.

SMILES | CYP2C9 act | PostGolgi yeast | CYP2C19 inh | PostGolgi ctrl | CYP2C9 inh | CYP2C19 activ
COCCCn1c2nc3ccccc3nc2c2c(=O)n(-c3ccccc3OC)c(C)nc21 | . | 4.4 | . | 10.1 | . | .
O=C(NC1(C(F)(F)F)N=C(c2ccccc2)NC1=O)c1ccc(Cl)cc1Cl (configuration not stated) | 0.8 | -1.9 | 23.3 | 12.3 | 16.4 | 0.8
O=C(Nc1nnc(-c2ccccc2)o1)c1ccc(Cl)cc1 | 1.6 | 109.7* | -17.4 | 73.8* | -63.0 | 1.2
CC1CCN(CCCn2c(=S)[nH]c3ccc(N4CCOCC4)cc3c2=O)CC1 | 0.9 | 1.6 | -13.8 | -0.1 | 14.1 | 1.1
Cc1cc(C)n2nc(SCc3nnc(SCc4ccccc4Cl)s3)nc2n1 | 0.5 | -1.9 | 8.9 | 36.4* | 45.7 | 0.9
COc1ccccc1OCc1nnc(SCC(=O)c2cc(Cl)ccc2OC)o1 | 2.6* | 9.8 | 8.2 | 32.0* | -156.0 | 0.9
CCC(c1nnnn1CCc1ccccc1)N(Cc1ccco1)Cc1cc2cc(C)cc(C)c2[nH]c1=O (configuration not stated) | 0.9 | 0.9 | 39.0 | -1.3 | 11.9 | 0.6
CCN(Cc1nc2ccccc2c(=O)[nH]1)Cc1cc(=O)oc2cc(OC)ccc12 | 0.5 | 0.6 | 45.8 | 3.4 | 51.5* | 0.5
Cc1nn(C(C)c2nc(-c3ccccc3)no2)c(C)c1[N+](=O)[O-] (configuration not stated) | 0.6 | -5.3 | 36.6 | -1.8 | 39.3 | 0.6
CCOC(=O)N1CCN(c2nc(-c3cccc(OC)c3)cc(C(F)(F)F)n2)CC1 | 0.5 | 4.8 | 21.1 | 9.9 | 47.4 | 0.8
Cc1ccc(NC(=O)CSc2nnc(-c3cccs3)n2Cc2ccco2)cc1 | 0.6 | 12.9 | 16.1 | 8.4 | 45.0 | 0.8
CC(C)(CO)NCc1ccccc1OCC(=O)Nc1ccccc1 | 1 | -7.0 | 5.9 | 31.8* | -0.2 | 0.9
CCC(=O)Nc1ccc2c(c1)C(=O)c1ccccc1C2=O | 0.4 | 0.3 | 5.7 | 15.4 | 57.8* | 0.9
Cn1c(N)c(C(=O)NCc2ccccc2)sc1=S | 0.6 | -28.4 | 53.2* | 24.7 | 37.8 | 0.5
COc1ccc(S(=O)NC2CCCCC2)c(OC)c1C (configuration not stated) | 1 | 7.9 | 26.3 | -2.3 | 2.1 | 0.7
Cc1ccc(N(CC(=O)NCCc2ccccc2)S(=O)(=O)c2c(C)noc2C)cc1 | 0.7 | 5.7 | 84.4* | 12.4 | 34.4 | 0.2
CC(C)c1nnc(NC(=O)CCCCCN2C(=O)C3C4C=CC(C4)C3C2=O)s1 (configuration not stated) | 0.8 | -4.7 | -1.9 | -2.4 | 19.1 | 1
O=C(OCCN=C1NS(=O)(=O)c2ccccc21)c1cccnc1 | 0.8 | -13.4 | 12.3 | 19.3 | 15.5 | 0.9
COC(=O)c1c(NC(=O)Cc2cccs2)sc(C)c1C | 0.6 | 15.7 | 61.5* | 8.0 | 35.7 | 0.4
Cc1nc(-c2ccccn2)sc1C(=O)Nc1ccc(F)cc1 | 2.1* | 3.6 | 9.5 | 5.6 | -114.2 | 0.9
Oc1ccc2ccccc2c1C=Nc1ccccc1-c1nc2ccccc2[nH]1 | 0.1 | 1.1 | 44.9 | 16.9 | 95.0* | 0.6
Cc1ccccc1S(=O)(=O)Cc1ccc(C(=O)NCc2cccs2)o1 | 0.6 | -4.2 | 40.3 | 18.2 | 44.2 | 0.6
CCOc1ccccc1C1C(C(=O)Nc2ccc(OC)cc2)=C(C)Nc2nc(CCCO)nn21 (configuration not stated) | . | 6.0 | . | -2.4 | . | .
Cc1ccc2nc(-c3ccc(NS(C)(=O)=O)cc3)cc(-c3ccccc3)c2c1 | 0.5 | 11.6 | 10.2 | 57.9* | 52.7* | 0.9
CCOC(=O)C1=C(N)Oc2cc(C)n(C)c(=O)c2C1c1ccncc1 (configuration not stated) | 0.3 | -0.5 | 71.9* | 17.5 | 72.6* | 0.3
SMILES | CYP2C9 act | PostGolgi yeast | CYP2C19 inh | PostGolgi ctrl | CYP2C9 inh | CYP2C19 activ
CCOC(=O)CC(=O)CSC1=C(C#N)C(c2ccccc2OC)CC(=O)N1 (configuration not stated) | 0.4 | 4.3 | 62.2* | 13.8 | 62.7* | 0.4
CCc1ccc(-n2c(SCc3c(C)noc3C)nnc2-c2ccncc2)cc1 | 0.4 | -2.2 | 73.0* | 5.3 | 57.6* | 0.3
O=C(NCc1ccc2c(c1)OCO2)c1cccc(N2CCCC2=O)c1 | 0.4 | -2.7 | 68.9* | 0.0 | 61.4* | 0.3
Cc1cc(C)c(NC(=O)CSc2nnc(-c3ccncc3)n2Cc2ccco2)c(C)c1 | 0.6 | 9.6 | 27.1 | 3.0 | 37.8 | 0.7
Cc1ccc2c(CC(=O)OC3CCOC3=O)coc2c1 (configuration not stated) | 0.8 | 16.9 | 37.2 | -3.1 | 17.6 | 0.6
CC1CC1C(=O)Nc1nc(-c2ccccc2)cs1 (configuration not stated) | 0.6 | 0.5 | 15.9 | 6.8 | 39.8 | 0.8
CC1=C(C#N)C(C(F)(F)F)(C(F)(F)F)N=C(c2ccco2)N1 | 0.3 | 7.6 | 81.9* | 2.9 | 75.0* | 0.2
CCOC(=O)C1CCN(S(=O)(=O)c2cccc(-c3cn4cccnc4n3)c2)CC1 | 1.1 | 15.7 | 4.2 | 0.0 | -7.0 | 1
CCN(CC)S(=O)(=O)c1ccc(NC(=O)COC(=O)c2ccc(-n3nc(C)cc3C)cc2)cc1 | 0.3 | -0.3 | 84.8* | 7.9 | 70.8* | 0.2
O=C(CCC1CCCC1)Nc1ccon1 | 0.9 | 4.6 | 25.8 | 7.5 | 11.9 | 0.7
Cc1cc2n(n1)C(c1ccsc1)Nc1ccccc1-2 (configuration not stated) | 0.4 | 5.8 | 61.1* | 22.6 | 56.4* | 0.4
Cc1cc(C)c(C#N)c(N2CCN(Cc3ccc4c(c3)OCO4)CC2)n1 | 0.5 | -1.9 | 41.1 | 5.3 | 46.8 | 0.6
Cc1ccc(CNC(=O)COC(=O)c2c(C)noc2C)cc1 | 0.9 | -12.4 | 85.9* | 0.3 | 5.9 | 0.1
COc1ccc(CCN(Cc2cc3cc(C)ccc3[nH]c2=O)C(=O)N2CCCC2)cc1OC | 0 | -5.5 | 31.8 | -7.8 | 98.3* | 0.7
Cc1ccc(S(=O)(=O)Nc2c(C)n(C)n(-c3ccccc3)c2=O)cc1C(=O)NCc1ccccn1 | 1 | -6.2 | -2.3 | -5.7 | -0.8 | 1
CC(=O)Nc1cc(C(N)=O)c(Cl)cc1Cl | 1.2 | 2.7 | -11.7 | 13.4 | -15.9 | 1.1
Cn1c(=O)c2c(nc(-n3ccnc3)n2Cc2ccc([N+](=O)[O-])cc2)n(C)c1=O | 1.1 | 2.9 | 4.1 | 2.2 | -7.6 | 1
N#CC1=C(SCC(=O)Nc2nccs2)NC(=O)CC1c1ccccc1 (configuration not stated) | 0.1 | 5.7 | 58.5* | 11.6 | 86.7* | 0.4
CC1CN(C(=O)COc2ncnc3ccccc23)CC(C)O1 (configuration not stated) | 1 | 2.5 | -4.5 | 9.8 | -1.5 | 1
CCOC(=O)c1cnn2c(C(F)(F)F)cc(-c3ccccc3)nc12 | 0.5 | 2.1 | 27.5 | -1.5 | 53.9* | 0.7
O=C(C1CC1)N1CCc2cc(Br)cc(S(=O)(=O)N3CCOCC3)c21 | 0.3 | 3.1 | 35.1 | 18.4 | 71.9* | 0.6
